# Measured values: PubChem BioAssay
# Calls of active or inactive are those of the source.
# What was measured:
# [1] = small molecules captured by biotinylated probe aFSTL3 – biochemical, small-molecule microarray, fluorescence 635/667, stem cell growth factor project, primary screen (AID 1064); settings: higher = more signal;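 note: measures binding of the biotinylated anti-FSTL3 antibody to printed compounds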
# [2] = binders from COS7 lysate, DM2A8 probe, primary screen, torsin A project, cell lysate, small-molecule microarray, fluorescence 635/667 (AID 1065); settings: higher = more signal, COS7 lysate expressing mutant human TOR1A
# [3] = small molecules captured by biotinylated probe aFGF2 – biochemical, small-molecule microarray, fluorescence 635/667, stem cell growth factor project, primary screen (AID 1067); settings: higher = more signal;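 note: measures binding of biotinylated aFGF2 protein to printed compounds on slides; z-score merges feature fluorescence and signal-to-noise across triplicate slides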
# [4] = small molecules captured by biotinylated probe aFGF10 – biochemical, small-molecule microarray, fluorescence 635/667, stem cell growth factor project, primary screen (AID 1071); settings: higher = more signal;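 note: score merges 667 nm spot intensity and signal to noise from triplicate slides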
# [5] = biological target: Neurogenic locus notch homolog protein 2 (Homo sapiens) (UniProt Q04721); test: small molecules binding Notch2 protein – biochemical, small-molecule microarray, 635 nm fluorescence, stem cell growth factors, primary screen (AID 1073); settings: higher = more signal
# [6] = biological target: Pro-neuregulin-1, membrane-bound isoform (Homo sapiens) (UniProt Q02297); test: small molecules binding neuregulin-1 protein – biochemical, small-molecule microarray, fluorescence 635/667, psychiatric disease protein project, primary screen (AID 1075); settings: NRG1 binding, 635 nm fluorescence, higher = more signal;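 note: score combines 667 nm spot fluorescence with signal to noise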
# [7] = tested on: Neuregulin-1 EGF-like domain; test: small molecules binding NRG1 EGF domain – biochemical, small-molecule microarray, 635 nm fluorescence, primary screen (AID 1081); settings: higher = more signal;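 note: binding of the protein to compounds printed on small-molecule microarray slides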
# [8] = FRG1 expression reporter modulators in myotubes – cell-based, C2C12 myotubes, firefly/Renilla luciferase, luminescence, FRG1 inhibition for FSHD, primary screen (AID 1084); settings: FRG1 promoter luciferase, higher = more signal, called active from +8 up or from −8 down
# [9] = small molecules captured by biotinylated probe aFST – biochemical, small-molecule microarray, fluorescence 635/667, stem cell growth factor project, primary screen (AID 1086); settings: higher = more signal;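 note: score merges 667 nm fluorescence with signal-to-noise of each printed compound spot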
# [10] = binders of probe aHhip on microarray, primary screen, stem cell growth factor project, biochemical, small-molecule microarray, fluorescence 635/667 (AID 1087); settings: higher = more signal;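 note: score merges spot fluorescence at 667nm with spot signal to noise ratio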
# [11] = tested on: PRMT1 (protein arginine N-methyltransferase 1); test: small molecules binding arginine methyltransferase PRMT1 – biochemical, small-molecule microarray, 635 nm fluorescence, primary screen (AID 1088); settings: higher = more signal;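 note: binding of Prmt1 protein to compounds spotted on small-molecule microarray slides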
# [12] = growth effects on S. cerevisiae YJM789 – YJM789 clinical isolate, OD600, 24 h, basal, primary screen (AID 1089); settings: higher = more signal, called active from +8 up or from −8 down;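 note: growth of clinical yeast isolate S. cerevisiae YJM 789 seeded 1000 cells per well; test concentration not given here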
# [13] = S. pombe growth modifiers, basal conditions – strain 972, OD600, 24 h, no modulator, primary screen (AID 1090);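 note: basal condition with compound alone and no growth modifier present; test concentration not given here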; settings: S. pombe 972 growth, higher = more signal, called active from +8 up or from −8 down
# [14] = budding yeast growth modifiers under rapamycin – strain BY4716, OD600, 96 h, primary screen (AID 1091); note: test concentration not given here; settings: S. cerevisiae BY4716 + rapamycin, higher = more signal, called active from +8 up or from −8 down
# [15] = biological target: Torsin-1A-interacting protein 2 (Homo sapiens) (UniProt Q8NFQ8); test: small molecules binding lysate-expressed LULL1 – cell lysate, human LULL1 lysate, 635/667 nm fluorescence, primary screen (AID 1092); settings: small-molecule microarray, hLULL1 lysate binding, 635 nm fluorescence; higher = more signal;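 note: probe is lysate of COS7 cells overexpressing human LULL1; score merges per-feature 667 nm fluorescence with signal-to-noise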
# [16] = optical density change of DRC41 E. coli – strain DRC41, OD650, 24 h, E. coli filamentation project, primary screen (AID 1093);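 note: MC1000 strain lacking acrAB efflux and sulA so SOS filamentation is blocked; test concentration not given here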; settings: E. coli DRC41 growth, higher = more signal, called active from +8 up or from −8 down
# [17] = probe aLefty2 binding to arrayed compounds – biochemical, biotinylated probe, 635/667 nm fluorescence, primary screen (AID 1094); settings: small-molecule microarray, higher = more signal;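 note: score merges spot fluorescence near 667 nm with spot signal-to-noise ratio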
# [18] = tested on: Noggin (protein binding on small-molecule microarray); test: small molecules binding Noggin protein – biochemical, 635/667 nm fluorescence, primary screen (AID 1095); settings: 635 nm fluorescence, higher = more signal;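 note: score merges 667 nm feature fluorescence with signal to noise over triplicate slides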
# [19] = biological target: Neurogenic locus notch homolog protein 3 (Homo sapiens) (UniProt Q9UM47); test: small molecules binding NOTCH3 protein – biochemical, 635/667 nm fluorescence, primary screen (AID 1096); settings: small-molecule microarray, 635 nm fluorescence, higher = more signal
# [20] = probe aEGFR binding to arrayed compounds – biochemical, biotinylated probe, 635/667 nm fluorescence, primary screen (AID 1097); settings: small-molecule microarray, higher = more signal;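 note: probe is a biotinylated anti-EGFR antibody binding compounds printed on slides; score combines fluorescence near 667 nm and signal to noise of each spot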
# Sequence of Neurogenic locus notch homolog protein 3 (Homo sapiens) (Q9UM47 whole entry, looked up): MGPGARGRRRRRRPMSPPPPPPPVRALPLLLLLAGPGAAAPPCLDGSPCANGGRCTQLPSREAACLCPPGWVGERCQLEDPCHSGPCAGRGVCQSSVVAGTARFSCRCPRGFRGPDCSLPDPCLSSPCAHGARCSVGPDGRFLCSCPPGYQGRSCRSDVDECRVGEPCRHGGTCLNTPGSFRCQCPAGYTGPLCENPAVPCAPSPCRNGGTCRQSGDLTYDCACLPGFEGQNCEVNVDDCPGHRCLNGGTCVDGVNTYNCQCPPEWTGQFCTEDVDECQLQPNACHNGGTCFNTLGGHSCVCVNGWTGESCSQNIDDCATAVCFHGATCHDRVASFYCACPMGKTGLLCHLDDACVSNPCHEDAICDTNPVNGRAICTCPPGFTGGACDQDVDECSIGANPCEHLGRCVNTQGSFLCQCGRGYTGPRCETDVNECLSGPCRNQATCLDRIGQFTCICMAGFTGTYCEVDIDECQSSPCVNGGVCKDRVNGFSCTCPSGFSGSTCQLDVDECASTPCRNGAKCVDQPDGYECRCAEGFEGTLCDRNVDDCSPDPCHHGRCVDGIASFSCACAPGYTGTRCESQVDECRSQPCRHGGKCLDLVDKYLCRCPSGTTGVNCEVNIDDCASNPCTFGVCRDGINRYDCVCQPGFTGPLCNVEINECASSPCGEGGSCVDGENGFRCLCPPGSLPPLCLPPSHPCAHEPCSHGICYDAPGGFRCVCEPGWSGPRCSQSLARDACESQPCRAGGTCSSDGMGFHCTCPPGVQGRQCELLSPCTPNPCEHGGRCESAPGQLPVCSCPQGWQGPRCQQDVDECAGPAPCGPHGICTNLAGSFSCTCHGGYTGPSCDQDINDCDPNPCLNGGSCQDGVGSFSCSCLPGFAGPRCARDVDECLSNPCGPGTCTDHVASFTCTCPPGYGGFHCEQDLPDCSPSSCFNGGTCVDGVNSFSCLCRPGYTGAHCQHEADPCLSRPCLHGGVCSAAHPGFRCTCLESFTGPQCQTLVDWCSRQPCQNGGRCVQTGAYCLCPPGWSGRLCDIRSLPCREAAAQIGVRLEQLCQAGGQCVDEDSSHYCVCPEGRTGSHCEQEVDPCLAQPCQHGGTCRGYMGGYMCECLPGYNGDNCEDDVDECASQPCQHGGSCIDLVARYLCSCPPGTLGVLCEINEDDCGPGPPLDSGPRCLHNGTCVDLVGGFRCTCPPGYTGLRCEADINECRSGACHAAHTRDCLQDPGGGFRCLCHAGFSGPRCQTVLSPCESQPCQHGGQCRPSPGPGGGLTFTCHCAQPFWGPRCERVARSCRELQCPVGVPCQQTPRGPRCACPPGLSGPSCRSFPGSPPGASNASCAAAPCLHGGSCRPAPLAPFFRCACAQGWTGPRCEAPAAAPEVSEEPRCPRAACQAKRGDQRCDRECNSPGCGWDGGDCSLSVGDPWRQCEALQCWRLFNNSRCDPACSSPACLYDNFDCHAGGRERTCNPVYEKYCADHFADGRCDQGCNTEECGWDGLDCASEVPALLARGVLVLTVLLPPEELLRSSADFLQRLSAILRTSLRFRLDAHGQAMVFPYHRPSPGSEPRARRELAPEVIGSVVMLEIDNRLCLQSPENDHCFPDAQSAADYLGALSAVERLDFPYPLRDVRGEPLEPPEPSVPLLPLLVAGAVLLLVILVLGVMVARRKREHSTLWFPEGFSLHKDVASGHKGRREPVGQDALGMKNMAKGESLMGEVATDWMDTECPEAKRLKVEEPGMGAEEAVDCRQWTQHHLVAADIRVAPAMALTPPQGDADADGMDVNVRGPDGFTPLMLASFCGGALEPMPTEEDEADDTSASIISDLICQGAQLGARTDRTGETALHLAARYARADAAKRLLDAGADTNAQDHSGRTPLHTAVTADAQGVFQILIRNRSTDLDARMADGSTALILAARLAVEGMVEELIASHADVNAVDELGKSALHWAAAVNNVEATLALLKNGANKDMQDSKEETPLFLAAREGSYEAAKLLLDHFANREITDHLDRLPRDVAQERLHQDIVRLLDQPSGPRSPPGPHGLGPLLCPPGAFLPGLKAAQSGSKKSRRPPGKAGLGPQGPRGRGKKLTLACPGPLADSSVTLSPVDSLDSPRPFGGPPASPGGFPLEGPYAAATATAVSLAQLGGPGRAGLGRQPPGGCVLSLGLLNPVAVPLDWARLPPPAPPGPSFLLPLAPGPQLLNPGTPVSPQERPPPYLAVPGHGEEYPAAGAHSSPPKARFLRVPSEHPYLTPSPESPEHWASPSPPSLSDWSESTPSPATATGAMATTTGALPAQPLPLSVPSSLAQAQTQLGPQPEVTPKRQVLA
# Sequence of Torsin-1A-interacting protein 2 (Homo sapiens) (Q8NFQ8 whole entry, looked up): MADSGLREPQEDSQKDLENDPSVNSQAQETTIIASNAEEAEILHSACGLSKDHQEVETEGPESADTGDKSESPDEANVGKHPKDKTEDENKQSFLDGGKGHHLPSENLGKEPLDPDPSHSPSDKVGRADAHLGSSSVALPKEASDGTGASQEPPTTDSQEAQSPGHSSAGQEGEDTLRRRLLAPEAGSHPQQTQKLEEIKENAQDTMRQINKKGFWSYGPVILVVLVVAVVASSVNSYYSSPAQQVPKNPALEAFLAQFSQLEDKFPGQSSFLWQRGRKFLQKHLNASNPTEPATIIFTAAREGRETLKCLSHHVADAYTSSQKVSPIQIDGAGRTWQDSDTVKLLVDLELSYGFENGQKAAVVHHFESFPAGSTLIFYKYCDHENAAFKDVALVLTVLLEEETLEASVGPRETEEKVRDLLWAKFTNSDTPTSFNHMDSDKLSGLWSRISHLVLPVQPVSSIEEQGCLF
# Sequence of Pro-neuregulin-1, membrane-bound isoform (Homo sapiens) (Q02297 whole entry, looked up, the tested form may be a part, canonical isoform): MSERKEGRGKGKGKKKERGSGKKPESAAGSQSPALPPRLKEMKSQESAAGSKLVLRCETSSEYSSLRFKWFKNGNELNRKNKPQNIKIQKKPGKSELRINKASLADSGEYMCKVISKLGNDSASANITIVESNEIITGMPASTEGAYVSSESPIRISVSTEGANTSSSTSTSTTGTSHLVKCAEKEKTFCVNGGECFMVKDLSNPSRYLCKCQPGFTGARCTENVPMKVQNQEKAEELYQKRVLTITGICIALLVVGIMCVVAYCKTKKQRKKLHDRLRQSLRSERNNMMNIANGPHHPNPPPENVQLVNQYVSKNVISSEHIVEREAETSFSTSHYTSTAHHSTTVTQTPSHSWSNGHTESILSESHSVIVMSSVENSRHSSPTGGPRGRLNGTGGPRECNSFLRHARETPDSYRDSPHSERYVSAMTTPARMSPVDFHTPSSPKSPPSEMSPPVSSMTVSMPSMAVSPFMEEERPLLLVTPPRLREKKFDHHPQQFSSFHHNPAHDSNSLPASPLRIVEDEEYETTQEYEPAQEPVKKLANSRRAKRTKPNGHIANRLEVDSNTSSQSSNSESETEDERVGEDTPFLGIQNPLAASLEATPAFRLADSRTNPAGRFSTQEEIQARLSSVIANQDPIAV
Structure (SMILES),composite z-score [1],composite z-score [2],composite z-score [3],composite z-score [4],composite z-score [5],composite z-score [6],composite z-score [7],z-score [8],composite z-score [9],composite z-score [10],composite z-score [11],z-score [12],z-score [13],z-score [14],composite z-score [15],z-score [16],composite z-score [17],composite z-score [18],composite z-score [19],composite z-score [20]
O=C1OCCC=C[C@H]2OC34C=CCN(Cn5nnc6ccccc65)C(=O)[C@H]3N(CCCCCCO)C(=O)[C@@H]4C12 (stereo not given in full),0.603,0.134,-0.129,-0.612,-1.29,-0.207,1.11,-0.229 (inactive),-0.564,-0.134,-0.0465,0.298 (inactive),0.577 (inactive),0.194 (inactive),0.529,-0.369 (inactive),-0.0741,-1.09,-0.36,-0.354
COC(=O)c1c2oc(c1C(=O)OC)C(=O)N(Cc1ccccc1)Cc1cn(nn1)C[C@H](Cc1ccccc1)NC(=O)N[C@H](CO)CC2,-0.462,-0.277,-0.105,0.138,-0.0194,0.229,1.1,-0.736 (inactive),0.0118,0.0092,0.707,-3.16 (inactive),-1.15 (inactive),0.0108 (inactive),1.69,0.101 (inactive),-0.256,0.698,0.43,-0.11
CC1CC/C=C\[C@H]2OC34C=CCN(c5ccc(Cl)cc5)C(=O)[C@H]3N(CCCCCO)C(=O)[C@]4(C)C2C(=O)O1 (stereo not given in full),0.124,-0.673,-0.16,-1.26,-1.01,0.332,0.429,0.581 (inactive),-0.999,-0.0994,-0.318,0.184 (inactive),0.177 (inactive),-0.166 (inactive),-1,-0.367 (inactive),-0.233,-1.33,-0.394,-0.302
COCCOC(=O)N1C(=O)[C@@]2(c3cc(C#CC4=CCCCC4)ccc31)[C@H](c1ccccc1OCCO)N1[C@H](c3ccccc3)[C@H](c3ccccc3)OC(=O)[C@H]1[C@@H]2C(=O)Nc1nc2ccccc2s1,-0.19,-0.0036,-0.0398,0.359,1.23,0.953,1.08,1.41 (inactive),0.513,0.0373,1.29,0.478 (inactive),0.615 (inactive),1.29 (inactive),2.66,-0.15 (inactive),0.0274,1.05,1.06,-0.0728
CN1C(=O)C2C=CC(C(O)c3ccccn3)N(N(c3ccccc3)c3ccccc3)C2C1=O (stereo not given),0.733,0.0014,0.0276,0.0491,0.594,0.899,0.622,0.164 (inactive),0.613,0.245,0.412,1.13 (inactive),0.863 (inactive),0.491 (inactive),1.87,-0.828 (inactive),0.235,-0.112,-0.343,0.0353
CN(C)C(=O)[C@]1(CCS(=O)(=O)c2ccccc2)N=C(c2ccc(OCCCO)cc2)O[C@@H]1c1ccccc1N=[N+]=[N-],0.169,1.13,0.15,1.16,1.59,1.27,1.4,2.79 (inactive),1.84,0.155,1.53,0.154 (inactive),-0.327 (inactive),1.69 (inactive),3.78,0.0837 (inactive),0.429,1.42,1.05,0.204
O=C1O[C@H](c2ccccc2)[C@H](c2ccccc2)N2[C@H]1[C@@H](C(=O)NC[C@H](O)c1ccccc1)[C@]1(C(=O)Nc3ccc(C#CCCO)cc31)[C@H]2c1ccc(OCCO)cc1,0.141,0.628,0.0521,0.984,0.782,1.23,1.23,1.59 (inactive),0.131,-0.226,1.55,2.73 (inactive),1.62 (inactive),4.7 (inactive),2.08,0.301 (inactive),-0.122,0.558,0.818,-0.133
O=c1n(-c2ccccc2)c(=O)n2n1CC(COc1ccccc1)=C([C@H](O)CCc1ccccc1)[C@@H]2CO,-0.333,-0.0765,-0.141,0.265,0.094,-0.153,0.0463,-2.53 (inactive),0.0915,-0.318,0.17,-1.33 (inactive),-1.79 (inactive),-0.868 (inactive),-0.173,2.68 (inactive),-0.153,0.701,-0.196,-0.08
COc1ccc(C(O)C2C=CC3C(=O)N(c4ccccc4)C(=O)C3N2Nc2ccc([N+](=O)[O-])cc2)cc1 (stereo not given),0.928,-0.0823,0.25,0.935,1.64,0.546,1.16,-1 (inactive),1.18,-0.149,1.11,0.137 (inactive),1.4 (inactive),3.22 (inactive),3.09,-0.909 (inactive),0.432,0.0062,1.1,0.239
